VDR inhibitor: blocks the human vitamin D receptor | AID 504847 | P11473 | Potency, µM, for inactives: max response, negative = inhibition, most hits filed as inhibitors | actives 0.93% (n = 400,000) | VDR-SRC2-3 peptide fluorescence polarization, 2 h; further: on the % scale 0 is the no-effect control and ±100 the full control effect
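Inhibition of the VDR/SRC2-3 peptide interaction is quantified by fluorescence polarization. Compounds (23 nl, pintool) incubate with the reagents for 2 hours at ambient room temperature.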
L3MBTL1 block: L3MBTL1 (human) inhibition. Q9Y468. AlphaScreen L3MBTL1–H3K9me1 peptide binding. Potency, µM (series often up to 57.1 µM), for inactives: at the top dose activity, negative = inhibition, hits mostly inhibitors. actives 0.66% (n = 230,000). AID 485360; further: on the % scale 0 is the no-effect control and ±100 the full control effect; nearly all actives have a fitted effect of over 60% in size
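AlphaScreen assay: L3MBTL1 (50 nM final) was preincubated 30 min at room temperature with biotinylated H3(1-15)K9me1 peptide (75 nM final), then 30 min with library compounds; streptavidin donor and nickel chelate acceptor beads (10 ug/mL final) added, 30 min dark.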
JMJD2A Tudor: JMJD2A Tudor domain (human) inhibition; O75164; AlphaScreen JMJD2A-Tudor / H3K4me3 peptide binding; Potency, µM (doses to about 114 µM), for the others: at the highest dose activity change, negative = inhibition, most hits filed as inhibitors; actives 4.4% (n = 390,000); AID 504339; further: on the % scale 0 is the no-effect control and ±100 the full control effect; nearly all actives have a fitted effect of over 50% in size
PLK1 PBD block: inhibitors of human PLK1 polo-box domain binding; Plk1 PBD binding of FITC phosphopeptide, fluorescence polarization; Potency, µM, inactives show max response, negative = inhibition, hits mostly inhibitors; actives 2.8% (n = 360,000); P53350; AID 720504; further: series mostly up to about 57 µM; on the % scale 0 is the no-effect control and ±100 the full control effect; nearly all actives have a fitted effect of over 65% in size
BAZ2B block: blocks human BAZ2B; actives 4.4% (n = 360,000); AlphaScreen BAZ2B-H3K14Ac peptide displacement; Potency, µM (doses to about 114 µM), for inactives: at the top dose activity change, negative = inhibition, actives largely listed as inhibitors; Q9UIF8; further: on the % scale 0 is the no-effect control and ±100 the full control effect; nearly all actives have a fitted effect of over 60% in size
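Inhibition is scored as reduced AlphaScreen emission. The BAZ2B/b-H3(5-23)K14Ac complex (50 nM each) in PBS pH 7.4, 0.01% Tween-20 meets compound (up to 110 uM) for 30 min at RT before bead addition.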
HP1b chromo inh: inhibitors of HP1-beta chromodomain binding to methylated histone tails; P83916; AlphaScreen HP1-beta / biotin-H3K9me3 peptide binding; Potency, µM (highest dose often 114 µM), for the others: at the highest dose activity change, negative = inhibition, actives largely listed as inhibitors; actives 0.56% (n = 390,000); further: nearly all actives have a fitted effect of over 70% in size
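Compound inhibition of the preformed complex between 50 nM HP1-beta and 50 nM biotinylated H3K9me3 peptide was read by AlphaScreen. Buffer was PBS pH 7.4 with 0.01% Tween-20. Incubations ran 30 min at room temperature, with 10 ug/mL donor/acceptor beads.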
* marks the source's active call; other numbers are inactive results; ? = inconclusive; nt = no result given; [ ] = dose if it differs, or a comment. Only some compounds are listed: those with a hit (about 6.9% of all), similar ones and a draw of the others. The call rests on the fitted dose curve; in most records, active means well fitted curve in the direction sought with a large enough effect; inconclusive means small, poorly fitted or top-dose-only effect, or another doubt; inactive means no such curve, though single readings can be large; an effect the other way counts as inactive or inconclusive. Potency means the concentration at half of the fitted maximal effect.

SMILES	VDR inhibitor	L3MBTL1 block	JMJD2A Tudor	PLK1 PBD block	BAZ2B block	HP1b chromo inh
Cc1cc(Br)ccc1NCc1ccccn1	1%	5%	3.2µM*	-13%	16µM*	16µM*
COc1cc(NC(=O)CSc2ccc(-c3sc(C)nc3C)nn2)cc(OC)c1	8%	nt	-11%	nt	-31%	26%
CCc1ccc(NC(=O)c2cc(-c3ccc(OC)cc3)on2)cc1	-3%	nt	-22%	-6%	56µM*	25%
Cc1ccc(NS(=O)(=O)c2cccs2)nc1	5%	nt	-12%	-15%	6%	32%
COc1cc2nc(CN(CCC(C)C)Cc3nc4cc(OC)c(OC)cc4c(=O)[nH]3)[nH]c(=O)c2cc1OC	26%	4%	-6%	-9%	17%	50%
CC1CCN(C(=O)CCN2C(=O)/C(=C/c3cccs3)SC2=S)CC1	16%	nt	28µM*	-5%	?	?
COc1ccc(C(C#N)=Cc2ccc(N(C)CCC#N)cc2)cc1	nt	nt	nt	5%	nt	nt
O=C1c2cccc3cccc(c23)C(=O)N1CC1CCN(CC(O)COc2ccc3ccccc3c2)CC1 (stereo not drawn)	-5%	-1%	13µM*	-9%	?	?
CCN(CC)S(=O)(=O)c1ccc2oc(C(=O)NC(C)C)c(C)c2c1	-10%	nt	?	27µM*	5%	?
CN(C)NC(=S)NC1CCS(=O)(=O)C1 (stereo not drawn)	18%	-2%	32µM*	-1%	-16%	10%
COC(=O)C(C)Sc1n[nH]c(=S)s1 (stereo not drawn)	-7%	nt	40µM*	?	?	?
O=[N+]([O-])c1ccc(COc2ccccc2CN2CCCCC2)cc1	7%	nt	-19%	-13%	nt	15%
Cc1ccc(C(=O)OCC(=O)NCc2ccco2)cc1C	-25%	-9%	0%	-2%	7%	37%
Cc1ccc(CN(Cc2ccco2)c2cnc(S(C)(=O)=O)nc2C(=O)Nc2ccccc2Br)o1	-8%	nt	?	nt	-18%	41%
CN(C)S(=O)(=O)c1cccc(COc2cccnc2[N+](=O)[O-])c1	?	nt	-30%[57.1 µM]	30µM*	10%	-10%
CC(C)NCCCOc1ccc(Cl)cc1Br	2%	0%	32µM*	-2%	?	?
Cc1ccc(C)c(Nc2nn3c(=O)c4ccc(C(=O)NCc5cccs5)cc4nc3s2)c1	8%	nt	-16%	nt	-10%	0%
COCCNC(=S)N=Nc1c(O)[nH]c2ccc([N+](=O)[O-])cc12	-11%	-12%	25µM*	-3%	-4%	14%
O=C(CCN1CCOCC1)c1ccc(N2CCCCC2)cc1	?	2%	-32%	-17%	7%	30%
COc1ccc(CN2CCN(Cc3cccc(Oc4ccccc4)c3)CC2)c(OC)c1OC	-16%	nt	4µM*	2%	20µM*	25µM*
CC(C)c1nnc2n1N=C(c1ccc(Cl)cc1)CS2	-12%	0%	-19%	-9%	-2%	20%
ClC(CCN1CCN(Cc2ccccc2)CC1)c1ccccc1 (stereo not drawn)	-12%	nt	50µM*	-3%	nt	11%
CCc1nnc(NC(=O)CN2CCN(c3ccccc3OC)CC2)s1	-2%	3%	56µM*	-11%	18%	?
O=C(CNCc1ccccc1Cl)Nc1cc(S(=O)(=O)N2CCOCC2)ccc1Cl	24%	0%	7.9µM*	-12%	nt	?
COc1ccc(C2c3[nH]c4ccccc4c3CCN2C(=O)c2cc3ncccn3n2)c(F)c1 (stereo not drawn)	16%	-18%	?	-4%	32µM*	2%
SMILES	VDR inhibitor	L3MBTL1 block	JMJD2A Tudor	PLK1 PBD block	BAZ2B block	HP1b chromo inh
Cc1ccc(-n2nc(C(=O)Nc3ccc(F)cc3F)c3c4ccccc4n(C)c3c2=O)cc1	-15%	nt	-17%	nt	nt	14%
CCCCNc1c(-c2ccc(OC)c(SC3CCCCC3)c2)nc2ccc(C)cn12	0%	-14%	?	-18%	nt	21%
C[C@H](NC(=O)N1CCn2c1nc1ccccc12)C(=O)N1CCCCC1	?	nt	?	8.4µM*	-21%	19%
COC(=O)c1c(Oc2ccc(Br)cc2)nnc(-c2ccccc2)c1-c1ccccc1	15%	nt	-13%	nt	-18%	45%
COc1cccc(NC(=O)c2ccc3c(c2)OCCO3)c1	14%	nt	-1%	0%	1%	24%
O=C(C[n+]1ccccc1)N/N=C/c1ccc(Cl)c(Cl)c1	9%	nt	22µM*	-10%	50µM*	10%
O=C(CN1CCCCCC1)Nc1ccccc1Cl	-11%	4%	3%	-11%	-3%	59%
CC1SC(=S)N(c2ccc(N(C)C)cc2)C1=O (stereo not drawn)	32µM*	nt	?	?	?	4%
O=C(O)c1ccc(/C=N/n2cc(-c3ccccc3)[nH]c2=S)cc1	-20%	11%	2.8µM*	1%	-13%	41%
COC(=O)Cn1c2ccc(F)cc2c2nc(C)sc21	79µM*	3%	-1%	?	-28%	25%
S=c1[nH]nc(-c2ccccc2Cl)n1/N=C/C=C/c1ccco1	-4%	-7%	16µM*	?	?	-25%
CCOc1ccc2nc3c(cc2c1)CN(CCCO)C(=NCCOC)S3	-20%	7%	-11%[11.4 µM]	11µM*	-5%	-17%
O=S(=O)(c1ccc(F)cc1)N1CCN(Cc2cc3c(cc2Br)OCCO3)CC1	4%	-6%	-2%	4%	1%	47%
CC(C)c1ccc(CN2C(=O)NC3(CCCCCC3)C2=O)cc1	-17%	nt	-31%[57.1 µM]	27µM*	2%	-1%
O=C(CN1CCN(S(=O)(=O)c2ccc(F)c(Cl)c2)CC1)N1CCNC1=O	-16%	6%	40µM*	-10%	-6%	21%
Cc1cc(NS(=O)(=O)c2ccc(NC(=O)CSc3nc4sc(C(=O)O)c(C)c4c(=O)[nH]3)cc2)no1	-27%	nt	-29%[57.1 µM]	27µM*	1%	?
COCCn1c(CN2CCN(C(=O)c3ccco3)CC2)nc2c1c(=O)n(C)c(=O)n2C	8%	nt	0%	-23%	-3%	42%
COc1ccc(/C=C/C(=O)OCc2cc(=O)n3c(n2)sc2ccccc23)cc1	-8%	-4%	-8%	-13%	-1%	43%
CCOc1ccc(Cc2n[nH]c(=S)n2Cc2ccccc2)cc1	-4%	-13%	45µM*	-14%	-38%	-10%
COc1cc(NC(=O)CNC(c2ccccc2)c2ccccc2)cc(OC)c1OC	-19%	nt	-17%	5%	-12%	7%
Nc1c(C=C2C=CC(=O)C=C2)c(=O)nc2snc(SCc3ccccc3)n12	-20%	?	?	21µM*	-32%	6%
c1cn(CCCNc2ncnc3sc4c(c23)CCC4)cn1	-4%	-10%	-23%	-6%	13%	11%
Cc1ccc(OCC(=O)Nc2ccc3nn(-c4ccc(C)cc4)nc3c2)cc1	2%	nt	-1%	nt	-13%	11%
Cc1cccc(C)c1-n1c(C)cc(/C=N/NC(=O)c2ccncc2)c1C	5%	-8%	?	4%	?	15%

Compound activity: PubChem BioAssay, National Center for Advancing Translational Sciences (NCATS)
